# Source: PubChem (several laboratories)
# TROY signal inh: blocks TROY-dependent signaling in reporter cells | Q293 LMP1-TROYcd NF-kB luciferase reporter, 4 h | inhibition, % at 10 µM | 360,000 compounds, 0.98% hits;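 active means compounds whose plate-normalised and pattern-corrected inhibition of the luciferase reporter signal at the single screening dose is 50% or more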
# PAX8 inh HTS: lowers PAX8-driven luciferase in RMG-I cells; RMG-I TPO-luciferase reporter, SteadyGlo, 24 h; inhibition, % at 12.6 µM; 360,000 compounds, 1.2% hits;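 active means mean replicate inhibition at least 60% with every replicate also reaching 60%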;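 further: luciferase light reporting Pax8 driven TPO promoter activity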
# LGR2 antag: blocks bursicon-induced cAMP signaling via Drosophila LGR2; 380,000 compounds, 0.35% hits; HEK293 LGR2, CRE-luciferase, bursicon-stimulated, 4 h; inhibition, % at 9.99 µM; AID 720647;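 active means drop in luminescence signal, shown as inhibition above about 50% in the replicate tests, limit read from the data, passing the limit was not always enough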;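 further: agonist challenge used bursicon conditioned medium at about half maximal strength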
# TWEAK-Fn14 inh: inhibitors of TWEAK-Fn14 interaction signaling. AID 1159606. 360,000 compounds, 2% hits. TWEAK-stimulated Fn14 reporter cells, luciferase luminescence, 8 h. inhibition, % at 10 µM; in the data active means inhibition above about 50%
# EWS-Fli block: blocks EWS/Fli oncoprotein-driven transcription. A673 NR0B1-luciferase reporter, viability-normalised. inhibition, % at 12.6 µM. 350,000 compounds, 0.67% hits. AID 651661;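 active means mean inhibition of at least 50% after viability correction, with every replicate also passing that limit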;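 further: firefly luciferase signal divided by Alamar Blue viability fluorescence both relative to DMSO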
# A number is an active result; n = inactive; x = no result given. Most compounds without a hit are left out; they make up all but 2.8% or so of the library.
SMILES,TROY signal inh,PAX8 inh HTS,LGR2 antag,TWEAK-Fn14 inh,EWS-Fli block
COC(=O)[C@@H]1[C@@H](CO)[C@@H]2Cn3c(ccc(-c4ccccc4)c3=O)[C@H]1N2S(=O)(=O)c1ccccc1C,x,n,n,x,n
CCCCn1c(N)c(C(=O)OCCOC)c2nc3ccccc3nc21,n,n,n,n,n
ClCCN(CCCl)c1ccc(C=NNc2ncccn2)cc1,n,n,n,n,n
CC(=O)c1c(C)n(Cc2ccccc2)c2ccc(O)cc12,n,n,n,n,n
COc1cccc(-c2ccc3n(c2=O)C[C@@H]2[C@@H](CO)[C@H](C(=O)O)[C@H]3N2Cc2ccccc2F)c1,x,n,n,x,n
COC(=O)[C@@H]1[C@@H](CO)[C@@H]2Cn3c(ccc(C4=CCCCC4)c3=O)[C@H]1N2Cc1ccccc1OC,x,n,n,x,n
O=C(Cc1ccccn1)N1CCCCN2[C@@H](CO)[C@H](c3ccc(Br)cc3)[C@@H]2C1,x,n,n,x,n
C1=C(c2c[nH]c3ccccc23)CCN(Cc2ccccc2)C1,n,64,n,n,n
CCCN1[C@@H]2c3ccc(-c4ccc(OC)cc4)c(=O)n3C[C@H]1[C@H](CO)[C@H]2C(=O)OC,x,n,n,x,n
N#CC(C#N)=NNc1ccc(-n2ccc(C(F)(F)F)n2)cc1,67,94,78,91,n
CCN(CC)c1ccc(C=C2C(=O)N(C)C(=S)N(C)C2=O)o1,n,78,n,n,n
COc1ccc(CC2NCC(O)C2OC(C)=O)cc1 (centres undefined),88,x,x,100,59
Cc1ccc(/C=C2\C(=O)NC(=S)N(c3ccccc3F)C2=O)s1,n,n,88,n,x
O=C1CC(=O)N(Cc2ccccc2)C(=O)N1Cc1ccccc1,n,n,n,n,n
CC(C)CCn1c(N)c(C(=O)OCC2CCCO2)c2nc3ccccc3nc21 (centres undefined),60,x,x,n,x
COC(=O)[C@@H]1[C@@H](CO)[C@@H]2Cn3c(ccc(C4=CCCCC4)c3=O)[C@H]1N2C(=O)CC1CC1,x,n,n,x,n
O=C(Cc1cccnc1)N1CCCCN2[C@@H](CO)[C@@H](c3ccc(C#CC4CCCC4)cc3)[C@@H]2C1,x,n,n,x,n
COc1cc([C@@H]2c3cc4c(cc3[C@@H](OC)[C@H]3COC(=O)[C@H]23)OCO4)cc(OC)c1O,n,n,n,n,63
CCN1C(=O)/C(=C/c2ccc(N(CC)CC)cc2OC)C(=O)NC1=S,n,n,n,67,x
CCc1ccc(N2C(=O)NC(=O)/C(=C/c3cccn3CCOc3ccc(C(C)CC)cc3)C2=O)cc1 (centres undefined),n,n,n,65,n
Cc1cc(C)n(-c2ccc(NN=C(C#N)C#N)cc2)n1,65,n,82,84,n
CCCCn1c(N)c(C(=O)OCC2CCCO2)c2nc3ccccc3nc21 (centres undefined),n,x,n,n,n
COC1=C(C)C(=O)C2=C(C1=O)C(CO)N1C(C#N)C3CC4C(C1C2N1CCOC41)N3C (centres undefined),n,92,n,n,n
COc1cccc(-c2ccc3n(c2=O)C[C@H]2[C@H](CO)[C@@H](C(=O)O)[C@@H]3N2Cc2ccccc2F)c1,x,n,n,x,n
O=C1C=CC(=O)C2C1C1(Cl)C(Cl)=C(Cl)C2(Cl)C1(Cl)Cl (centres undefined),n,n,n,57,n
SMILES,TROY signal inh,PAX8 inh HTS,LGR2 antag,TWEAK-Fn14 inh,EWS-Fli block
COC(=O)[C@@H]1[C@@H](CO)[C@@H]2Cn3c(ccc(C4=CCCC4)c3=O)[C@H]1N2Cc1ccccn1,x,x,n,x,n
COC(=O)C[C@@H]1CC[C@H]2NC[C@@H](O)COC[C@@H]2O1,x,n,n,x,n
CCn1c(O)c(N=Nc2ccc(S(=O)(=O)N3CCOCC3)cc2)c(=O)n(CC)c1=S,n,n,n,57,n
O=C(O)c1cc[c]([Hg][Cl])cc1,n,x,x,65,x
CCN(CC)c1ccc(/C=C2\C(=O)NC(=S)N(C)C2=O)o1,n,n,n,n,n
Oc1cc(Cl)ccc1Oc1ccc(Cl)cc1Cl,51,x,x,n,n
CC[n+]1c(-c2ccccc2)c2cc(N)ccc2c2ccc(N)cc21,53,110,n,95,n
C/C=C/c1ccc([C@@H]2[C@@H](CO)N3CCCCN(C(=O)Cc4ccncc4)C[C@H]23)cc1,x,n,n,x,n
O=C(Cc1cccnc1)N1CCCCN2[C@@H](CO)[C@@H](c3ccc(C#CC4(O)CCCC4)cc3)[C@@H]2C1,x,n,n,x,n
COCCOC(=O)c1c(N)n(Cc2ccccc2)c2nc3ccccc3nc12,65,x,x,n,x
N#Cc1cccc(-c2ccc([C@@H]3[C@H](CO)N4CCCCN(C(=O)Cc5cccnc5)C[C@@H]34)cc2)c1,x,n,n,x,n
Cc1ccc(OC(=O)N(C)C[C@@H]2OCc3ccccc3-c3c(n(C)c4ccccc34)C(=O)N([C@@H](C)CO)C[C@@H]2C)cc1,x,n,n,x,n
C=C(C)CSc1nnc([C@@H](N)Cc2c[nH]c3ccccc23)o1,n,x,x,n,x
Nc1c(C(=O)NCc2ccco2)c2nc3ccccc3nc2n1Cc1ccccc1,n,n,n,50,x
O=C(Cc1cccnc1)N1CCCCN2[C@H](C1)[C@H](c1ccc(C#CC3CCCC3)cc1)[C@@H]2CO,x,92,n,x,n
CCCCC(CC)COCCCN=Cc1c(O)[nH]c(=S)[nH]c1=O (centres undefined),n,n,n,60,n
O=[N+]([O-])c1ccccc1-c1cc(-c2ccccc2)cc(-c2ccccc2)[n+]1Cc1ccccc1Cl,x,86,n,x,51
COc1ccc(CC(=O)N2CCN(C)CC2)cc1,n,x,x,n,x
CC(=O)OC(C)(C)/C=C/C(=O)[C@](C)(O)[C@H]1[C@H](O)C[C@@]2(C)[C@@H]3CC=C4[C@H](C[C@H](O)C(=O)C4(C)C)[C@]3(C)C(=O)C[C@]12C,62,x,x,65,x
COc1ccc(OC(=O)N(C)C[C@@H]2OCc3ccccc3-c3c(n(C)c4ccccc34)C(=O)N([C@H](C)CO)C[C@H]2C)cc1,x,n,n,x,x
O=C(O)[C@H]1[C@H](CO)[C@H]2Cn3c(ccc(-c4cccnc4)c3=O)[C@@H]1N2C(=O)Nc1cc(F)ccc1F,x,x,n,x,n
COc1ccc(C#Cc2ccc([C@@H]3[C@@H](CO)N4CCCCN(C(=O)Cc5ccncc5)C[C@@H]34)cc2)cc1,x,n,n,x,x
N#Cc1ncc(N=Cc2ccc(N(CCCl)CCCl)cc2)s1,n,n,n,53,n
CC1=CC2OC3CC4OC(=O)C=CC=CC(C(C)O)OCC(O)C(C)CC(=O)OCC2(CC1O)C4(C)C31CO1 (centres undefined),84,x,107,99,51
c1ccc(P(c2ccccn2)c2ccccn2)cc1,59,n,n,n,n
